{
  "source": "PubChem BioAssay AID1209",
  "about": "(Sanford-Burnham Center for Chemical Genomics, 2008)",
  "note": "Hit rate of the full screen: of about 190,000 compounds, about 810 (0.43%) were called active. The entries come from a sample that favours actives as a whole. Values without a mark were called inactive. No stated cut-off is given here; in the data, active means inhibition above about 50%; inactive means the rest.",
  "data": [
    {"target": "Mannose-6-phosphate isomerase (Homo sapiens) (UniProt P34949)", "sequence (P34949 whole entry, looked up)": "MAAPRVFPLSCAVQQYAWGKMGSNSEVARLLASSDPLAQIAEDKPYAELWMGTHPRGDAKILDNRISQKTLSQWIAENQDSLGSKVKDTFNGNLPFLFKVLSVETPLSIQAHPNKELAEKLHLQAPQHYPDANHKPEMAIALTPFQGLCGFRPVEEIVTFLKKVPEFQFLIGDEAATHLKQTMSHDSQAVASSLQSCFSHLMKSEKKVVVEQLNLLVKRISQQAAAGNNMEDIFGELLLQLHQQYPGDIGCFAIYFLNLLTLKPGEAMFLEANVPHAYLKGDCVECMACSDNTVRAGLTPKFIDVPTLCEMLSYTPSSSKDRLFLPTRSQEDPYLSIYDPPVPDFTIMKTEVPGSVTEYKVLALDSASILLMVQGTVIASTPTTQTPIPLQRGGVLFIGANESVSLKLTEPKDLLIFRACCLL", "test": "MPI enzyme activity inhibition – biochemical, fluorescence intensity, coupled assay, primary screen (AID 1209);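 further: plate controls were DMSO vehicle for no effect and wells lacking substrate for full effect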", "conditions": "purified PMI enzyme, at 20 µM, hits give high values", "values": [
      {"smiles": "CN(Cc1ccccc1)C(=O)COC(=O)c1ccc(Cl)c(N)c1", "inhibition": "9.3%"},
      {"smiles": "O=C(CSc1ccc(-c2ccc(Br)cc2)nn1)N1CCOCC1", "inhibition": "-1.9%"},
      {"smiles": "COc1ccc(CCNC(=O)CN2CCN(c3cccc(C(F)(F)F)c3)CC2)cc1", "inhibition": "3.1%"},
      {"smiles": "Cc1ccc(C(=O)Nc2sc(C)c(C)c2C(=O)c2ccccc2)cc1", "inhibition": "50.2% (active)"},
      {"smiles": "COCC(=O)Nc1nc2ccc(C)cc2s1", "inhibition": "4.3%"},
      {"smiles": "CN=c1scc(-c2ccccc2F)n1/N=C/c1ccc(O)c(O)c1O", "inhibition": "70.6% (active)"},
      {"smiles": "COc1cccc(CNc2ccc(N3CCC(C)CC3)cc2)c1OC", "inhibition": "67.3% (active)"},
      {"smiles": "c1ccc2c3c([nH]c2c1)-c1[nH]ncc1CC3", "inhibition": "49%"},
      {"smiles": "O=C1CNC(=O)c2c(nc3n2CCC3)N1", "inhibition": "-20.3%"},
      {"smiles": "CCC(=O)n1nc(-c2cccnc2)nc1NCc1ccc(OC)cc1", "inhibition": "8.8%"},
      {"smiles": "OCCCNC(=S)Nc1ccc2nc(-c3ccccn3)c(-c3ccccn3)nc2c1", "inhibition": "56.9% (active)"},
      {"smiles": "CCN1/C(=N\\N)c2cccc3cccc1c23", "inhibition": "-48%"},
      {"smiles": "COc1ccc2cc(/C(C)=N/NC(=O)C3CC3)ccc2c1", "inhibition": "-1.6%"},
      {"smiles": "CCC(C)(C)c1ccc(OCCN2C(=O)NC(C)(C)C2=O)cc1", "inhibition": "7.4%"},
      {"smiles": "CCCOc1ccc(C2NC(=S)NC(C)=C2C(=O)c2ccccc2)cc1OC", "note": "(configuration not stated)", "inhibition": "-34.6%"},
      {"smiles": "C=CCn1c(C)cc(C(=O)Cn2nc(C(=O)O)c3ccccc3c2=O)c1C", "inhibition": "0.5%"},
      {"smiles": "O=S1(=O)CCN2C(c3cccc4ccccc34)=CSC2=N1", "inhibition": "2.1%"},
      {"smiles": "C/C(=N\\NC(=O)c1ccc([N+](=O)[O-])cc1)c1cccc([N+](=O)[O-])c1", "inhibition": "3.4%"},
      {"smiles": "CC(C)[C@H](NC(=O)c1ccccc1)C(=O)OCC(=O)N1CCN(C(=O)c2ccco2)CC1", "inhibition": "-11.4%"},
      {"smiles": "Cc1ccc(NC(=S)NNC(=O)Cn2nc(C(F)F)cc2C(F)F)cc1", "inhibition": "-10%"},
      {"smiles": "O=C(Nc1ccc(N=Nc2ccccc2)cc1)c1cccc(Cl)c1", "inhibition": "7.7%"},
      {"smiles": "O=c1[nH]c2cc3c(cc2cc1CN(Cc1cccnc1)C(=S)NCc1ccco1)OCO3", "inhibition": "53.9% (active)"},
      {"smiles": "CCN=c1scc(C)n1/N=C/c1cc(Br)c(O)c(Br)c1", "inhibition": "-24.9%"},
      {"smiles": "CC[n+]1c(C)sc2c3ccsc3ccc21", "inhibition": "66.7% (active)"},
      {"smiles": "CCOC(=O)C1C(c2ccc(O)c(OCC)c2)NC(=S)NC1(O)C(F)(F)F", "note": "(configuration not stated)", "inhibition": "-6.6%"},
      {"smiles": "CC(C)=C1C2CCC1C1C(=O)N(c3nccs3)C(=O)C21", "note": "(configuration not stated)", "inhibition": "-3.3%"},
      {"smiles": "O=C(OCc1cnc(Cl)s1)c1cccc(Cl)c1", "inhibition": "10.3%"},
      {"smiles": "Cn1c(Cc2ccccc2)nnc1SCC(=O)Nc1cccc(S(=O)(=O)NC2=NCCCCC2)c1", "inhibition": "5%"},
      {"smiles": "COc1ccc(-c2csc(Nc3ccc(S(=O)(=O)Nc4cc(C)on4)cc3)n2)cc1C", "inhibition": "18.4%"},
      {"smiles": "COc1cccc(CNCCN2CCOCC2)c1OC", "inhibition": "0.5%"},
      {"smiles": "Cc1ccc(NC(=S)Nc2cccc3cnccc23)cc1", "inhibition": "80.1% (active)"},
      {"smiles": "Clc1ccc(C2=CC(c3ccco3)n3ncnc3N2)cc1", "note": "(configuration not stated)", "inhibition": "-12.4%"},
      {"smiles": "CC(C)NC(=O)C1CCN(C2CCN(Cc3nc4ccccc4s3)CC2)CC1", "inhibition": "1.6%"},
      {"smiles": "COC(=O)[C@@]1(Cc2ccc(F)cc2)[C@H]2c3cc(C(=O)N4CCCC4)n(CCc4ccc(O)c(O)c4)c3C[C@H]2CN1C(=O)c1ccccc1", "inhibition": "50.8% (active)"},
      {"smiles": "NC(=O)COC(=O)c1c2c(nc3ccccc13)CCCC2", "inhibition": "-8.6%"},
      {"smiles": "O=C(CCNc1ccccc1)c1cccc([N+](=O)[O-])c1", "inhibition": "56.8% (active)"},
      {"smiles": "CCCNS(=O)(=O)c1ccc(OCC(=O)Nc2ccccc2F)cc1", "inhibition": "-1.4%"},
      {"smiles": "CCOC(=O)c1sc(=S)n(-c2ccccc2OC)c1N", "inhibition": "21.8%"},
      {"smiles": "COC1=C(OC)C(=O)C(CCCCCCCCCCO)=C(C)C1=O", "inhibition": "53.5% (active)"},
      {"smiles": "c1cc2ccc3ccc(CN4CCOCC4)c4ccc(c1)c2c34", "inhibition": "-2.6%"},
      {"smiles": "COc1ccc(-c2oc3cc(OC)c(O)c(OC)c3c(=O)c2OC)cc1O", "inhibition": "3.4%"},
      {"smiles": "COc1ccc(-c2nc(CSCC(=O)NC3CCCc4ccccc43)c(C)o2)cc1", "note": "(configuration not stated)", "inhibition": "7%"},
      {"smiles": "N#Cc1cc(N)ccc1Sc1ccccc1", "inhibition": "4.7%"},
      {"smiles": "CN(C)CCN(Cc1cc2cc3c(cc2[nH]c1=O)OCO3)C(=S)NCc1ccco1", "inhibition": "9.6%"},
      {"smiles": "Cc1[nH]n(-c2ccccc2)c(=O)c1C=Nc1ccc(S(=O)(=O)N(C)C)cc1", "inhibition": "-3.8%"},
      {"smiles": "NC(=O)c1ccc(N=C2C(=O)Nc3ccc([N+](=O)[O-])cc32)cc1", "inhibition": "52.5% (active)"},
      {"smiles": "O=C(Nc1ncccn1)c1ccc(C(F)(F)F)cc1", "inhibition": "4%"},
      {"smiles": "CCc1ccc(C(=O)COC(=O)CNC(=O)c2ccco2)cc1", "inhibition": "-5.4%"},
      {"smiles": "Cc1ccc2c(c1)cc(CN(Cc1ccc3c(c1)OCO3)S(=O)(=O)c1ccccc1)c1nnnn12", "inhibition": "12.1%"},
      {"smiles": "O=c1[nH]c2ccccc2n2c(-c3ccccc3)nnc12", "inhibition": "84.7% (active)"},
      {"smiles": "COc1ccc(NC(C)=O)cc1NC(C)C(=O)Nc1ccc(F)c(F)c1F", "note": "(configuration not stated)", "inhibition": "13.6%"},
      {"smiles": "Oc1ccccc1-c1csc(-c2ccccc2)n1", "inhibition": "12.8%"},
      {"smiles": "CCc1ccc(C(=O)COC(=O)C(Cc2ccccc2)NC(=O)c2ccc(Cl)cc2)cc1", "note": "(configuration not stated)", "inhibition": "11.2%"},
      {"smiles": "CC1(C)Cc2ccccc2C2=NNC(=O)C2=N1", "inhibition": "84% (active)"},
      {"smiles": "Cc1c(N=C2C=CC(=O)c3ccccc32)c(=O)n(-c2ccccc2)n1C", "inhibition": "55.2% (active)"},
      {"smiles": "COc1ccc(O)c(/C=N/NC(=S)Nc2cccc(S(=O)(=O)N(C)C)c2)c1", "inhibition": "-10.9%"},
      {"smiles": "CCn1c(COc2c(C)cccc2C)nnc1SCC(=O)N1CCN(c2ccccc2)CC1", "inhibition": "8.2%"},
      {"smiles": "Oc1ccc(/C=N\\Nc2cc(N3CCOCC3)nc(N3CCOCC3)n2)c(O)c1", "inhibition": "32.2%"},
      {"smiles": "CC(C)c1nc(SCC(=O)c2ccccc2)c2c(=O)n(C)c(=O)n(C)c2n1", "inhibition": "5.8%"},
      {"smiles": "CCN(CC)S(=O)(=O)c1cccc(C(=O)N/N=C/c2cc(OC)c(O)c(OC)c2)c1", "inhibition": "19.2%"},
      {"smiles": "COCCN=c1scc(-c2ccco2)n1/N=C/c1ccc(O)c(O)c1O", "inhibition": "69.7% (active)"},
      {"smiles": "CCC(C)(C(=O)NC1CCCCC1)N(Cc1ccco1)C(=O)CC1NC(=O)NC1=O", "note": "(configuration not stated)", "inhibition": "8.4%"}
    ]}
  ]
}
